Structures are written as SMILES. Records with an inconclusive call do not appear. Unmarked numbers belong to inactive results. The source made the active and inactive calls. Unless noted, calls come from the whole dose curve.

Experiment [1] is described as follows: qHTS for Inhibitors of the Functional Ribonucleoprotein Complex (vRNP) of Lassa (LASV) Arenavirus: LASV Primary Screen - GLuc reporter signal (AID 1347082; calls by dose curve; tested in HEK293 reporter line; note: nearly all actives have a fitted effect of over 60% in size; for activity change, negative = inhibition: series mostly up to about 57 µM).
Experiment [2] can be described thus: qHTS for Inhibitors of the Functional Ribonucleoprotein Complex (vRNP) of Lassa (LASV) Arenavirus: Viability assay - alamar blue signal for LASV Primary Screen (AID 1347083; calls by dose curve; tested in HEK293 reporter line; note: nearly all actives have a fitted effect of over 80% in size; for activity change, negative = reduced viability: series mostly up to about 57 µM). Background: qHTS replaces the single test concentration by a dilution series.
The nature of experiment [3]: qHTS for Inhibitors of the Functional Ribonucleoprotein Complex (vRNP) of Lymphocytic Choriomeningitis Arenaviruses (LCMV): Viability assay - alamar blue signal for LCMV Primary Screen (AID 1347085; calls by dose curve; tested in HEK293 reporter line; note: nearly all actives have a fitted effect of over 80% in size; for activity change, negative = lower viability: series mostly up to about 57 µM).
Experiment [4] concerns the target Nucleoprotein (Lymphocytic choriomeningitis virus (strain Armstrong)) (UniProt P09992). As to the kind of experiment: qHTS for Inhibitors of the Functional Ribonucleoprotein Complex (vRNP) of Lymphocytic Choriomeningitis Arenaviruses (LCMV): LCMV Primary Screen - GLuc reporter signal (AID 1347086). For activity change, negative = inhibition: series mostly up to about 57 µM. Note: nearly all actives have a fitted effect of over 70% in size.
% is set by controls: 0 for no effect and ±100 for the full control effect; potency is the fitted concentration of half-maximal effect.

Nucleoprotein (Lymphocytic choriomeningitis virus (strain Armstrong)), sequence (P09992 whole entry, looked up): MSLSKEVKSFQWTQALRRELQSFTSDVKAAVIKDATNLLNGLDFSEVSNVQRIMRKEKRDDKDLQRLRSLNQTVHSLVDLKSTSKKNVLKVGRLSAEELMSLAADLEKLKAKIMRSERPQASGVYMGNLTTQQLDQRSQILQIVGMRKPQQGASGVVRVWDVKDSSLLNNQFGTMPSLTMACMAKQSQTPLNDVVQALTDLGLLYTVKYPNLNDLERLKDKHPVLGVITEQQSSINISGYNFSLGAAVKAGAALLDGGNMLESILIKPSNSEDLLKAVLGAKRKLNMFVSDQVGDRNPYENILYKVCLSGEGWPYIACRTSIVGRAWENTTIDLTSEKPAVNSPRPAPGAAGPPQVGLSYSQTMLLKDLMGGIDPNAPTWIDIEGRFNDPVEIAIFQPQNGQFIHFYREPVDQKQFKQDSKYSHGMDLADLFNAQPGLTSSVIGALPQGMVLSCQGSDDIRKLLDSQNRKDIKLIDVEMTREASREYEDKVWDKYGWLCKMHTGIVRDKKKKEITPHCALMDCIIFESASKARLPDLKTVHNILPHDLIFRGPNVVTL

In the case of `CC(C)=CCC1=C(O)[C@](O)(CC=C(C)C)C(=O)C(C(=O)CC(C)C)=C1O`, the Potency entry in experiment [1], in experiment [2], in experiment [3] and in experiment [4] was “inactive” throughout.

On to `C=C1C[C@]23CC[C@H]4C(CO)(CO)C[C@@H](O)C[C@@]4(C)[C@@H]2CC[C@H]1C3`, for which the Potency result in experiment [1], in experiment [2], in experiment [3] and in experiment [4] was “inactive” each time.

As to `CC[C@@H](C)[C@@H](O)[C@H](C)C(=O)[C@H](C)/C=C(\C)C[C@H](C)[C@@H]1OC(=O)[C@H]1CC`, the Potency result in experiment [1], in experiment [2], in experiment [3] and in experiment [4] was “inactive” throughout.

As for `O=Cc1cc2ccccc2o1`, the Potency result in experiment [1], in experiment [2], in experiment [3] and in experiment [4] was “inactive” each time.

For the compound `C[C@@H]1O[C@@H](O[C@H]2[C@H](O)[C@@H](O)[C@H](Oc3c(-c4ccc(O)c(O)c4)oc4cc(O)cc(O)c4c3=O)O[C@@H]2CO)[C@H](O)[C@H](O)[C@H]1O`, the Potency result in experiment [1], in experiment [2], in experiment [3] and in experiment [4] was “inactive” throughout.

Consider `CC[C@@H](O)C[C@H]1CCC[C@@]2(C[C@@H]3OC(=O)/C=C/[C@@](C)(O)[C@@H](O)[C@H](C)[C@@H](O)[C@H](OC4CCC(N(C)C)C(C)O4)[C@@H](O)[C@](C)(O)CCCCC/C=C/[C@@H]4CC(C)(C)O[C@@]4(O)C[C@H](O2)[C@H]3C)O1` (stereo partly drawn), for which the Potency result in experiment [1], in experiment [2], in experiment [3] and in experiment [4] was “inactive” each time.

As to `CC(C)=CC(=O)O[C@@H]1Cc2cc3ccc(=O)oc3cc2OC1(C)C`, the Potency entry in experiment [1], in experiment [2], in experiment [3] and in experiment [4] was “inactive” throughout.

With `COc1ccc(-c2coc3cc(OC)ccc3c2=O)cc1`, the Potency result in experiment [1], in experiment [2], in experiment [3] and in experiment [4] was “inactive” throughout.

In the case of `CCCCCCC[C@@H](C/C=C/CCC(=O)N(C)C/C(=C/Cl)C/C(=C\C(=O)N1CC(OC)=CC1=O)OC)OC`, the Potency result in experiment [1], in experiment [2], in experiment [3] and in experiment [4] was “inactive” in each case.

For `CCCCC(C)/C=C(C)/C=C(\C)C(=O)NC1=CC(O)(/C=C/C=C/C=C/C(=O)NC2=C(O)CCC2=O)C2OC2C1=O` (stereo not drawn), the Potency entry in experiment [1], in experiment [2], in experiment [3] and in experiment [4] was “inactive” throughout.

`COc1c(C(O)CC(C)C)ccc2c1C(=O)OCc1cc(C)cc(O)c1O2` (stereo not drawn): the Potency result in experiment [1], in experiment [2], in experiment [3] and in experiment [4] was “inactive” each time.

Regarding `CC(C)CCO`, the Potency result in experiment [1], in experiment [2], in experiment [3] and in experiment [4] was “inactive” each time.

On to `c1ccc2cnccc2c1`, for which the Potency result in experiment [1], in experiment [2], in experiment [3] and in experiment [4] was “inactive” in each case.

`CCCC1CCCC(=O)O1` (stereo not drawn): the Potency entry in experiment [1], in experiment [2], in experiment [3] and in experiment [4] was “inactive” in each case.

`Cn1c2ccccc2c2c3c(c4c5ccccc5n(CCC#N)c4c21)CNC3=O`: the Potency in experiment [1] was 8.63 µM (active); in experiment [2], 0.485 µM (active); in experiment [3], 3.85 µM (active); in experiment [4], 6.11 µM (active).

Take `CC1(C)C[C@@H](O)[C@]2(C)CC[C@]3(C)C(=CCC4[C@@]5(C)CC[C@H](O)[C@](C)(CO)C5CC[C@]43C)[C@@H]2C1` (stereo partly drawn): the Potency entry in experiment [1], in experiment [2], in experiment [3] and in experiment [4] was “inactive” each time.

As to `CC(C)=CCC[C@](C)(O[C@@H]1O[C@H](CO[C@@H]2OC[C@H](O[C@@H]3OC[C@@H](O)[C@H](O)[C@H]3O)[C@H](O)[C@H]2O)[C@@H](O)[C@H](O)[C@H]1O)C1CC[C@]2(C)C1[C@H](O)CC1[C@@]3(C)CC[C@H](O)C(C)(C)C3[C@@H](O)C[C@]12C` (stereo partly drawn), the Potency entry in experiment [1], in experiment [2], in experiment [3] and in experiment [4] was “inactive” throughout.

As to `O=C1c2c(O)cc(O)cc2O[C@H](c2ccc(O)c(O)c2)[C@@H]1O`, the Potency entry in experiment [1], in experiment [2], in experiment [3] and in experiment [4] was “inactive” throughout.

Consider `CC(C=CC(O)=C1C(=O)CNC1=O)=C[C@@H](C)C1OC2(C)OC(C(=O)C3O[C@@]32C)C1C` (stereo partly drawn), for which the Potency result in experiment [1], in experiment [2], in experiment [3] and in experiment [4] was “inactive” throughout.

Take `COc1cc2nc3occc3c(OC)c2cc1OC`: the Potency result in experiment [1], in experiment [2], in experiment [3] and in experiment [4] was “inactive” in each case.

Turning to `C=C(CC1CC(O)[C@]2(C)OC3CC4OC5C[C@]6(C)O[C@]7(C)CCC8OC9C[C@]%10(C)OC%11C(C)=CC(=O)OC%11CC%10OC9C[C@@H](C)C8OC7CC6O[C@]5(C)C/C=C\C4OC3CC2O1)C(=O)O` (stereo partly drawn), the Potency entry in experiment [1], in experiment [2], in experiment [3] and in experiment [4] was “inactive” throughout.

For the compound `COc1c(O)ccc2c1-c1c3c(cc4c1C(C2)N(C)CC4)OCO3` (stereo not drawn), the Potency result in experiment [1], in experiment [2], in experiment [3] and in experiment [4] was “inactive” in each case.

For `O=C(O)CCC/C=C\C/C=C\C=C\[C@@H](O)C/C=C\CCCCCO`, the activity change, negative = inhibition in experiment [1] was 7.21% [at 0.757 µM]; in experiment [4] it was 12.9% [at 0.757 µM]. Further, in experiment [2], the activity change, negative = reduced viability was 9.56% [at 0.757 µM]. In experiment [3], the activity change, negative = lower viability was 9.51% [at 0.757 µM].

Turning to `O=C(O)c1cccc(C(=O)O)n1`, the Potency result in experiment [1], in experiment [2], in experiment [3] and in experiment [4] was “inactive” in each case.

In the case of `O=C/C=C/c1ccc(O)cc1`, the Potency result in experiment [1], in experiment [2], in experiment [3] and in experiment [4] was “inactive” each time.

Turning to `O=C1c2ccccc2C(=O)c2c(O)ccc(O)c21`, the Potency entry in experiment [1], in experiment [2], in experiment [3] and in experiment [4] was “inactive” in each case.

On to `C=C/C(=C/C(=O)C[C@H](C)C[C@@H](C)CC[C@H](O)[C@H](C)C(=O)C[C@@H](O)[C@H](C)[C@@H](C)OC(=O)C[C@@H](O)C1=C(C)C(=O)OC1=O)CC`, for which the activity change, negative = inhibition is -47.1% [at 11.5 µM] in experiment [1] and -83.6% [at 11.5 µM] in experiment [4]. Also, the activity change, negative = reduced viability in experiment [2] was -113% [at 11.5 µM]. In addition, in experiment [3], the activity change, negative = lower viability is -114% [at 11.5 µM].
